Bioassay records from PubChem BioAssay.
Tau fluor counter: counter-screen for tau fibril formation inhibitors. 280,000 tested, 0.93% active. AID 1463. tau K18 P301L Alexa594 fluorescence, heparin fibrillization. Potency, µM (doses to about 57.7 µM), without a hit: at the highest dose activity change, negative = decrease; further: potency means the concentration at half of the fitted maximal effect; nearly all actives have a fitted effect of over 55% in size
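Human K18 P301L tau (15 uM unlabeled plus 0.24 uM Alexa 594-labeled, final) in 100 mM sodium acetate pH 7 was mixed with compound and 20 uM heparin and incubated 6 hr at 37 C.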
Tau FP inhib: inhibitors of human tau fibril formation | P10636 | K18 P301L tau heparin fibrillization, Alexa594 FP, 6 h | Potency, µM (highest dose often 57.7 µM), inactives show at the highest dose activity, negative = inhibition, actives largely listed as inhibitors | 280,000 tested, 0.39% active | AID 1468; further: potency means the concentration at half of the fitted maximal effect; nearly all actives have a fitted effect of over 55% in size
Target sequence (P10636 561-689 P618L limits assumed): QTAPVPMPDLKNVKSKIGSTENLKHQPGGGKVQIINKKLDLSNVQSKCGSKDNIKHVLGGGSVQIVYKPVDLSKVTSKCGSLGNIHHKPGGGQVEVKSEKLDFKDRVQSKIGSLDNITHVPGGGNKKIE
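FP of Alexa 594-tau after heparin (20 uM) induction. Substrate: human K18 P301L, 15 uM unlabeled, 0.24 uM labeled. Buffer 100 mM sodium acetate pH 7. 6 hr, 37 C.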
Tau fibril ThT: inhibitors of human tau fibril formation, thioflavin T binding; AID 1460; Potency, µM (titrated, usually from 57.4 µM), for the others: at the highest dose activity, negative = inhibition, hits mostly inhibitors; 270,000 tested, 2.1% active; P10636; recombinant tau K18 P301L (four-repeat tau fragment), heparin-induced fibrillization, ThT fluorescence; further: potency means the concentration at half of the fitted maximal effect; nearly all actives have a fitted effect of over 55% in size
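Aggregation was driven by heparin (20 uM final) acting on recombinant tau […] bearing P301L in 100 mM sodium acetate pH 7; fibrils were detected with Thioflavin T.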
Sfp inh: inhibitors of Bacillus subtilis Sfp phosphopantetheinyl transferase; Biochemical Sfp PPTase activity, qHTS; Potency, µM, inactives show largest response in the series, negative = inhibition, most hits filed as inhibitors; 310,000 tested, 3.5% active;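 further: the enzyme is Sfp with the accession as filed and its product quenches rhodamine fluorescence; potency means the concentration at half of the fitted maximal effect; 0% = enzyme reaction without inhibitor and -100% = no enzyme wells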
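After 15 min at room temperature with compound, 15 nM Sfp received 5 uM rhodamine-CoA plus 12.5 uM BHQ-2-ybbR (50 mM Hepes pH 7.6, 10 mM MgCl2). Rate came from the fluorescence difference over 30 min, ex 525/em 598 nm.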
FBPA coupling cs: coupling enzyme interference in Giardia aldolase counter-screen. AID 2472. activity change, negative = inhibition, % at 58.2 µM, hits read low. coupling enzyme system counterscreen, AmpLite Red fluorescence. 290,000 tested, 0.67% active; in the data active means activity change below about -30%
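Activity here indicates interference with the coupling reaction, not aldolase inhibition. Compounds at 57.5 uM final met coupling enzymes for 10 min at RT; substrate and AmpLite Red detection followed, with a 525/598 nm fluorescence read after 20 min.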
* = called active by the depositor; u = inconclusive; x = no result shown; [ ] = dose if it differs, or a comment. An excerpt weighted towards active compounds, which were near 5.2% of everything screened. Unless noted, the call rests on the fitted dose curve; in most records, active means well fitted curve in the direction sought with a large enough effect; inconclusive means small, poorly fitted or top-dose-only effect, or another doubt; inactive means no such curve, though single readings can be large; an effect the other way counts as inactive or inconclusive. Unless noted, on the % scale 0 is the no-effect control and ±100 the full control effect.

SMILES	Tau fluor counter	Tau FP inhib	Tau fibril ThT	Sfp inh	FBPA coupling cs
O=C(NCc1ccco1)c1cc2cc(Br)ccc2o1	x	x	x	20µM*	x
O=C1CSC(=Nc2ccc(Cl)cc2)N1	x	x	x	23%	1
CN(c1ccccc1)c1ccc(/C=C(\C#N)c2nnc3n2CCCCC3)cc1[N+](=O)[O-]	u	1%	14µM*	-9%	1
Clc1ccc(OCc2nn3c(C4CCCCC4)nnc3s2)cc1	3%	9%	-2%	20µM*	-1
Cc1cc(NC(=O)C(C)C)ncc1NC(=O)c1ccccn1	-2%	6%	-2%	79µM*	1
CCN(CC)CCCN1C=C2C(=O)C(C)(OC(=O)CCC(=O)OC)C(=O)C(Br)=C2C=C1c1ccc(OC)cc1 (stereo not drawn)	-12%[11.6 µM]	-7%[11.6 µM]	-5%[11.5 µM]	-21%	-15
CCn1c(O)c(/C=N/n2cnnc2)sc1=S	-5%	-9%	u	45µM*	2
COc1ccc(C(=O)Nc2nc3c(s2)CCc2cc(OC)ccc2-3)cc1	11µM*[quencher]	u	10µM*	x	x
CCN1C(=O)c2ccccc2Sc2ccc(NC(=O)Nc3ccccc3OC)cc21	u	u	7%	x	x
CCC(=O)N(CC)C1=C(O)c2ccccc2C(=O)C1=O	u	u	16µM*	11µM*	-61*
CCC(C(=O)O)n1ccc2cc(S(=O)(=O)N3CCCCC3)ccc21 (stereo not drawn)	-7%	-3%	-4%	x	x
COc1ccc(NC(=O)c2oc3ccccc3c2NC(=O)Cc2coc3cc(C)ccc23)cc1	u	u	2%	x	x
O=[N+]([O-])c1ccc(O)c(N=Cc2sc3ccccc3c2O)c1	u	2%	4.5µM*	-9%	-13
Cc1ccc(CN2CCSc3ccc(C(=O)N4CCN(c5cccc(C)c5C)CC4)cc32)cc1	-25%	0%	u	x	x
Cc1ccccc1N1C(=O)c2cccc3cccc(c23)C1=O	x	x	x	50µM*	3
O=C(Nc1ccc2nc(SCCOc3ccccc3)sc2c1)c1cccs1	u	u	2%	x	x
CCNC(=O)Oc1ccc[nH]c1=O	-12%	u	u	25µM*	-63*
O=C(c1ccc2c(c1)OCO2)[C@@H]1[C@@H]2C(=O)N(C3CCCCC3)C(=O)[C@@H]2C2c3ccccc3C=CN21 (stereo partly drawn)	u	u	28µM*	0%	-36*
COc1cc(/C=N/Nc2nc3c(c(=O)n(C)c(=O)n3C)n2Cc2ccccc2)ccc1OC(=O)c1ccco1	7.9µM*[quencher]	u	u	7%	-9
CCC(C)(C(=O)NC1CCCCC1)N(Cc1cccs1)C(=O)c1ccccn1 (stereo not drawn)	-9%	0%	-3%	8%	5
N#CC1=C(N)C(C#N)(C#N)C(c2ccncc2)C2CN(C(=O)OCc3ccccc3)CC=C12 (stereo not drawn)	-15%	u	25µM*	17%	2
COc1ccc(NC(=O)Nc2cnccn2)c(OC)c1	x	x	x	-1%	x
Cc1ccc(NC(=O)NCCOCCn2c(=O)oc3ccccc32)c(C)c1	1%	-3%	7%	x	x
O=[N+]([O-])c1c(Nc2cccc(O)c2)cc(Cl)c2nonc12	x	x	x	56µM*	-3
O=C1CSC(c2ccccc2[N+](=O)[O-])N1c1ccccc1 (stereo not drawn)	-10%	-12%	-8%	11%	0
SMILES	Tau fluor counter	Tau FP inhib	Tau fibril ThT	Sfp inh	FBPA coupling cs
CCC(=O)Nc1cccc2cccnc12	4%	6%	-1%	6%	-1
CCCCN(C)CC(O)Cn1cc(/C=C/C(=O)c2ccc(OC)c(OC)c2)c2ccccc21 (stereo not drawn)	u	2%	u	x	x
O=C1CN(C(=O)COc2ccc(Cl)cc2Cl)C(c2ccc(F)cc2)c2cc(F)ccc2N1 (stereo not drawn)	-24%	u	1%	x	x
COc1cccc(Cn2c(=O)cnc3cnc(Nc4ccccc4)nc32)c1	x	x	x	-3%	3
COc1ccc(/C=N/Nc2ccc(C(=O)O)cc2)cc1Br	u	7%	7.1µM*	-1%	6
CN(C)S(=O)(=O)N(CC(=O)NCCSCc1ccccc1Cl)c1ccccc1	-17%	4%	-7%	x	x
COc1cc(OC)c(OC)cc1/C=N/N(C)c1ccccc1	16µM*[quencher]	u	u	u	-3
NC(N)=NCCC[C@H](N)C(=O)NCC(=O)N[C@@H](CC(=O)O)C(=O)O	x	x	x	-5%	1
COc1ccc(-c2n[nH]c(C(F)(F)F)c2-c2cc3ccccc3o2)c(O)c1	u	-1%	18µM*	5%	0
CCOc1ccc(NS(=O)(=O)c2ccc3nc(-c4ccccc4)[nH]c3c2)cc1	u	20µM*	8%	x	x
CCc1nc2oc3cc(OC)ccc3c(=O)c2c(=O)n1Cc1ccco1	-3%	2%	-15%	35µM*	4
COc1cccc(-c2cc(=O)c3ccc(OC)cc3o2)c1	-13%	-11%	-19%	8%	3
O=C(O)CCSc1ccccn1	3%	-3%	-12%	50µM*	-1
COc1ccc2nc(Cl)c(/C=N/Nc3ccccn3)cc2c1	-19%	-3%	u	16µM*	-2
CON/C=N/C(=S)Nc1ncc(C(F)(F)F)cc1Cl	13%	4%	11%	11µM*	-3
CC[C@@H]1C(c2cccc(C)c2)=NN(c2ccc(Br)cc2)[C@H]1C(=O)N1CCOC1=O	8.9µM*[quencher]	-14%	u	25%	-2
COc1cc2c3cc1OCc1c(O)c(OC)cc4c1C(Cc1ccc(cc1)Oc1cc(ccc1O)CC3N(C)CC2)N(C)CC4 (stereo not drawn)	x	x	x	9%	3
CCCCSc1nnc2c(n1)OC(C)N(C(C)=O)c1ccccc1-2 (stereo not drawn)	8%	2%	12%	x	x
CC(=O)C(Sc1nccc(-c2cccs2)n1)C(C)=O	-3%	-5%	-3%	u	-51*
